The entries come from a sample that favours hits as a whole.
U2OS ROS induce: inducers of reactive oxygen species in cancer cells; U2OS ROS induction, H2DCF-DA fluorescence; ROS induction (% of piperlongumine), % at 10 µM; 2% of 46,000 active; AID 624156; in the data active = ROS induction above about 79%, passing the limit was not always enough;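 note: 0% = DMSO vehicle median and 100% = reference compound median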
NOMO-1 viab: STK33 inhibitor candidate reducing NOMO-1 cell viability; inhibition, % (no concentration beside the values); 7.5% of 37,000 active; NOMO-1 AML viability, CellTiter-Glo luminescence, 72 h; AID 2330; in the data active = inhibition above about 80%
* = called active by the depositor; nt = not tested or not shown; ! = a repeat was not active.

SMILES	U2OS ROS induce	NOMO-1 viab
C[C@H]1CN([C@@H](C)CO)C(=O)c2cc(NS(C)(=O)=O)ccc2O[C@@H]1CN(C)Cc1ccc(C(=O)O)cc1	0	25
COc1cc(-c2ccccn2)nc(/C=N/O)c1S(C)=O (stereo not drawn)	-11	nt
COc1ccc(NC(=O)COc2ccccc2[N+](=O)[O-])cc1Cl	-3	22
C[C@H](CO)N1C[C@H](C)[C@H](CN(C)Cc2ccc(Oc3ccccc3)cc2)Oc2ccc(NC(=O)Cc3ccccc3)cc2C1=O	2	69
Cc1noc(C)c1S(=O)(=O)Nc1ccc2c(c1)CC(=O)N([C@H](C)CO)C[C@@H](C)[C@H](CN(C)Cc1ccc(C(=O)Nc3ccccc3N)cc1)O2	3	31
C[C@H](CO)N1C[C@H](C)[C@H](CN(C)S(=O)(=O)c2ccc(F)cc2)Oc2ccc(NS(=O)(=O)c3cccs3)cc2CC1=O	-7	40
Cc1ccc(N(Cc2ccco2)C(=O)c2cccc(S(=O)(=O)N(C)C)c2)cc1	138*	37
C[C@H](CO)N1C[C@H](C)[C@H](CN(C)Cc2cccc(C(F)(F)F)c2)Oc2ncc(-c3cccc(C(F)(F)F)c3)cc2C1=O	160*	nt
C[C@@H]1CN([C@@H](C)CO)C(=O)Cc2cc(NC(=O)CCN3CCOCC3)ccc2O[C@@H]1CN(C)Cc1ccc(Cl)c(Cl)c1	3	22
Cc1ccc(S(=O)(=O)Nc2ccc3c(c2)C(=O)N([C@@H](C)CO)C[C@H](C)[C@H](CN(C)Cc2ccc(C(=O)Nc4ccccc4N)cc2)O3)cc1	3	110*
CNCCC(Oc1ccc(C(F)(F)F)cc1)c1ccccc1 (stereo not drawn)	4	119*!
CC1CCN(C(=O)/C=C/c2ccc3c(c2)OCO3)CC1	5	nt
C[C@@H]1CN([C@H](C)CO)C(=O)c2cc(NC(=O)Nc3ccc(C(F)(F)F)cc3)ccc2O[C@H]1CN(C)C(=O)Nc1cccc2ccccc12	41	117*
COc1ccc(NC(=O)N(C)C[C@H]2Oc3ccc(NC(=O)Cc4cn(C)c5ccccc45)cc3CC(=O)N([C@H](C)CO)C[C@H]2C)cc1	4	-9
COc1ccc(NC(=O)Nc2ccc3c(c2)CC(=O)N([C@@H](C)CO)C[C@H](C)[C@@H](CN(C)S(=O)(=O)c2c(C)noc2C)O3)cc1	-1	12
COC(=O)c1ccccc1NC(=O)CN(c1cc(Cl)c(Cl)cc1Cl)S(C)(=O)=O	nt	-9
C[C@H](CO)N1C[C@H](C)[C@H](CN(C)Cc2ccc(Oc3ccccc3)cc2)Oc2ccc(NC(=O)Nc3cccc4ccccc34)cc2C1=O	5	113*
Cc1noc(C)c1S(=O)(=O)Nc1ccc2c(c1)C(=O)N([C@H](C)CO)C[C@@H](C)[C@@H](CN(C)Cc1ccc(-c3ccccc3)cc1)O2	32	75
CCC1CCCCN1S(=O)(=O)c1ccc(Cl)cc1 (stereo not drawn)	-11	nt
Cc1noc(C)c1S(=O)(=O)Nc1ccc2c(c1)CC(=O)N([C@H](C)CO)C[C@@H](C)[C@@H](CN(C)Cc1ccc(C(=O)Nc3ccccc3N)cc1)O2	3	100*
C[C@@H]1CN([C@@H](C)CO)C(=O)c2cccc(NC(=O)Nc3ccc(C(F)(F)F)cc3)c2O[C@@H]1CN(C)C(=O)Nc1ccc(F)cc1	29	50
Cc1ccc(S(=O)(=O)Nc2cccc3c2O[C@@H](CN(C)Cc2ccc(C(F)(F)F)cc2)[C@@H](C)CN([C@@H](C)CO)C3=O)cc1	2	17
C[C@H]1CN([C@@H](C)CO)C(=O)c2cc(NC(=O)Cc3cn(C)c4ccccc34)ccc2O[C@H]1CN(C)C(=O)Nc1ccc(C(F)(F)F)cc1	5	45
O=C(CCCCC(=O)N/N=C/c1ccc(O)cc1)NO	-5	nt
COc1ccc(CN(C)C[C@H]2Oc3ccc(NC(=O)Nc4cccc5ccccc45)cc3C(=O)N([C@H](C)CO)C[C@H]2C)cc1	-8	-4
SMILES	U2OS ROS induce	NOMO-1 viab
C[C@H](CO)N1C[C@H](C)[C@H](CN(C)Cc2cccc(C(F)(F)F)c2)Oc2ncc(-c3cc4ccccc4o3)cc2C1=O	248*	nt
COCCOC(=O)N1C(=O)[C@@]2(c3cc(C#Cc4ccc(OC)cc4)ccc31)[C@H](c1ccccc1OCCO)N1[C@H](c3ccccc3)[C@H](c3ccccc3)OC(=O)[C@H]1[C@@H]2C(=O)N1CCN(c2ncccn2)CC1	32	nt
C[C@@H]1C[C@H]2[C@@H]3CCC4=CC(=O)C=C[C@]4(C)[C@@]3(Cl)[C@@H](O)C[C@]2(C)[C@@]1(OC(=O)c1ccco1)C(=O)CCl	9	114*
COc1ccc(CN(C)C[C@H]2Oc3ccc(NC(=O)Nc4ccc(C(F)(F)F)cc4)cc3CC(=O)N([C@@H](C)CO)C[C@H]2C)cc1	1	124*
C[C@H](CO)N1C[C@H](C)[C@H](CN(C)CC2CCCCC2)Oc2c(NC(=O)c3ccc(-c4nccs4)cc3)cccc2C1=O	13	26
C[C@@H]1CN([C@H](C)CO)C(=O)c2cccc(NC(=O)Nc3ccc(F)cc3)c2O[C@@H]1CN(C)Cc1ccc(-c2ccccc2)cc1	45	82*
C[C@H]1CN([C@@H](C)CO)C(=O)Cc2cc(NC(=O)c3ccncc3)ccc2O[C@H]1CN(C)S(=O)(=O)c1ccc(F)cc1	12	-13
C[C@@H]1CN([C@@H](C)CO)C(=O)c2cccc(NS(=O)(=O)c3ccc(F)cc3)c2O[C@@H]1CN(C)Cc1ccc(-c2ccccc2)cc1	64	84*
C[C@H](CO)N1C[C@H](C)[C@@H](CN(C)Cc2ccc(Oc3ccccc3)cc2)Oc2ccc(NC(=O)Nc3cccc4ccccc34)cc2C1=O	53	104*
COc1ccc(C)cc1NC(=O)CSc1nnc(-c2ccc(C(C)(C)C)cc2)n1C	93*	28
C[C@@H]1CN([C@H](C)CO)C(=O)Cc2cc(NC(=O)Nc3ccc(F)cc3)ccc2O[C@@H]1CN(C)Cc1ccc(-c2ccccc2)cc1	9	50
CCOC(=O)CSc1nnc2c(n1)[nH]c1ccccc12	nt	111*
C[C@@H]1CN([C@H](C)CO)C(=O)c2cc(NC(=O)Nc3ccc(F)cc3)ccc2O[C@@H]1CN(C)CC1CCCCC1	2	12
CCOC(=O)C(Cc1ccc(O)cc1)NC(C)=O (stereo not drawn)	-14	-2
COc1ccc(-c2nc(C)c(CCNC(=O)c3cccc(C(F)(F)F)c3)s2)cc1	5	nt
C[C@@H]1CN([C@H](C)CO)C(=O)c2cccc(NS(=O)(=O)c3ccc(Cl)cc3)c2O[C@H]1CN(C)CC1CC1	-6	10
CC(C)(C)c1ccc(-c2nnc(SCC(=O)Nc3ccccc3)n2-c2ccccc2)cc1	5	113*
COc1cc(NC(=O)COc2ccccc2[N+](=O)[O-])ccc1NC(=O)c1cccs1	132*	16
Cc1ccc(-n2c(SCC(=O)Nc3ccc(Cl)cc3C)nnc2-c2ccccc2)cc1	16	4
COc1ccc(NC(=O)N(C)C[C@@H]2Oc3ccc(NC(=O)CCC(F)(F)F)cc3CC(=O)N([C@H](C)CO)C[C@@H]2C)cc1	5	16
C[C@H]1CN([C@@H](C)CO)C(=O)c2cc(NS(=O)(=O)c3ccc(Cl)cc3)ccc2O[C@H]1CN(C)Cc1ccc(C(=O)Nc2ccccc2N)cc1	11	111*
COc1ccc(CN(C)C[C@@H]2Oc3ccc(NC(=O)Nc4cccc5ccccc45)cc3C(=O)N([C@@H](C)CO)C[C@H]2C)cc1	6	26
Cc1cc(Cl)ccc1NC(=O)CN(c1cccc(Cl)c1)S(C)(=O)=O	-16	9
COc1ccc(-c2noc(CN(C(C)C)S(=O)(=O)c3ccccc3)n2)cc1	nt	37
Cc1ccc(S(=O)(=O)Nc2cccc3c2O[C@@H](CN(C)C(=O)Nc2ccc(C(F)(F)F)cc2)[C@H](C)CN([C@H](C)CO)C3=O)cc1	-8	26
Nc1cc2ncnc(Nc3cccc(Br)c3)c2cc1N	18	12
CSc1ccc(-c2cc(=O)c3ccccc3o2)cc1	31	nt
C[C@@H]1CN([C@H](C)CO)C(=O)c2cc(NC(=O)CCCCCC(=O)Nc3ccccc3N)ccc2O[C@@H]1CN(C)Cc1ccc(Oc2ccccc2)cc1	0	nt
C[C@@H]1CN([C@@H](C)CO)C(=O)c2cc(NC(=O)CCC(F)(F)F)ccc2O[C@@H]1CN(C)S(=O)(=O)c1ccc(Cl)cc1	-3	9
